Measurements published in PubChem BioAssay (EPA / NIEHS).
Activity calls are given as the source filed them. How the source made its calls: active means hit-call score of the fitted dose curve at least 0.9, where 1 is the maximum; inactive means score below 0.9.

Tests used:
Conditions in all cases: mRNA level, 48 h; actives raise or lower the signal
[1] = read-out: Forkhead box O3 (FOXO3), FOXO3 (gene 2309); test: LTEA_HepaRG_FOXO3: Life Technologies and Expression Analysis (LTEA) Assay for Forkhead box O3 (FOXO3) using HepaRG (AID 2283459)
In short: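 FOXO3 transcript measured by qRT-PCR (normalized to ACTB, GAPDH, POLR2A) after 48 h exposure of HepaRG cells in serum-free induction medium. Duplicates, eight half-log concentrations up to 100 uM, 0.5% DMSO; gain or loss fitted against DMSO.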

[2] = read-out: ABC Transporter (ABCB1), ABCB1 (gene 5243); test: LTEA_HepaRG_ABCB1: Life Technologies and Expression Analysis (LTEA) Assay for ABC Transporter (ABCB1) using HepaRG (AID 2283460)
In short: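 ABCB1 transcript level measured by TaqMan qRT-PCR against three housekeeping genes after 48 h chemical exposure of differentiated HepaRG cells. Top concentration 100 uM, half-log steps, eight points, 0.5% DMSO vehicle; bidirectional fit relative to DMSO.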

[3] = read-out: growth arrest and DNA damage 45 (GADD45B), GADD45B (gene 4616); test: LTEA_HepaRG_GADD45B: Life Technologies and Expression Analysis (LTEA) Assay for growth arrest and DNA damage 45 (GADD45B) using HepaRG (AID 2283461)
In short: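 qRT-PCR read-out (Fluidigm TaqMan, housekeeping-normalized) of mRNA change in human HepaRG cells after 48 h chemical exposure; 8-point curve, top 100 uM, half-log steps, 0.5% DMSO vehicle; gain or loss fitted relative to DMSO baseline.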

[4] = read-out: ABC Transporter (ABCC3), ABCC3 (gene 8714); test: LTEA_HepaRG_ABCC3: Life Technologies and Expression Analysis (LTEA) Assay for ABC Transporter (ABCC3) using HepaRG (AID 2283462)
In short: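 qRT-PCR read-out of ABCC3 transcript, normalized to three housekeeping genes (ACTB, GAPDH, POLR2A), after 48 h chemical exposure of human HepaRG cells. Eight half-log concentrations, highest 100 uM, in 0.5% DMSO; gain or loss fitted relative to DMSO baseline.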

[5] = read-out: ABC Transporter (ABCB11), ABCB11 (gene 8647); test: LTEA_HepaRG_ABCB11: Life Technologies and Expression Analysis (LTEA) Assay for ABC Transporter (ABCB11) using HepaRG (AID 2283463)
In short: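 ABCB11 transcript levels quantified by TaqMan qRT-PCR against three housekeeping genes after 48 h chemical exposure of HepaRG cultures. Concentrations up to 100 uM in half-log steps, 0.5% DMSO vehicle; both induction and suppression scored.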

[6] = read-out: ABC Transporter (ABCC2), ABCC2 (gene 1244); test: LTEA_HepaRG_ABCC2: Life Technologies and Expression Analysis (LTEA) Assay for ABC Transporter (ABCC2) using HepaRG (AID 2283464)
In short: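 qRT-PCR (TaqMan, Fluidigm array) read-out of ABCC2 mRNA, normalized to three housekeeping genes. Differentiated HepaRG cells were treated 48 h in serum-free induction medium with 8-point half-log series from 100 uM in 0.5% DMSO; curves fitted bidirectionally relative to DMSO.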

[7] = read-out: Broad substrate specificity ATP-binding cassette transporter ABCG2 (Homo sapiens) (UniProt Q9UNQ0); test: LTEA_HepaRG_ABCG2: Life Technologies and Expression Analysis (LTEA) Assay for ABC Transporter (ABCG2) using HepaRG (AID 2283465)
In short: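 ABCG2 transcript was quantified by TaqMan qRT-PCR against three housekeeping genes in HepaRG cells. Cells were treated in duplicate for 48 h across an 8-point half-log series up to 100 uM, with 0.5% DMSO vehicle. Gain or loss versus DMSO was fit.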

[8] = read-out: ATP-citrate lyase (ACLY), ACLY (gene 47); test: LTEA_HepaRG_ACLY: Life Technologies and Expression Analysis (LTEA) Assay for ATP-citrate lyase (ACLY) using HepaRG (AID 2283466)
In short: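 ACLY mRNA quantified by qRT-PCR on Fluidigm arrays against three housekeeping genes, after 48 h chemical treatment of HepaRG cells (top concentration 100 uM, half-log steps, 0.5% DMSO vehicle). Up- or down-regulation fitted relative to DMSO.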

[9] = read-out: Peroxisomal acyl-coenzyme A oxidase 1 (ACOX1) gene, ACOX1 (gene 51); test: LTEA_HepaRG_ACOX1: Life Technologies and Expression Analysis (LTEA) Assay for Peroxisomal acyl-coenzyme A oxidase 1 (ACOX1) gene using HepaRG (AID 2283467)
In short: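 ACOX1 transcript levels were quantified by TaqMan qRT-PCR against three housekeeping genes after 48 h chemical exposure of differentiated human HepaRG cells. Exposure used eight half-log steps topping at 100 uM, 0.5% DMSO vehicle, in duplicate. Bidirectional curve fits were made relative to DMSO.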

[10] = read-out: Alkaline Phosphatase, Placental (ALPP) gene, ALPP (gene 250); test: LTEA_HepaRG_ALPP: Life Technologies and Expression Analysis (LTEA) Assay for Alkaline Phosphatase, Placental (ALPP) gene using HepaRG (AID 2283468)
In short: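 qRT-PCR readout of ALPP mRNA (Fluidigm TaqMan), normalized to ACTB/GAPDH/POLR2A, after 48 h chemical exposure of HepaRG cells; 8-point half-log series, top 100 uM, 0.5% DMSO vehicle. Bidirectional curve fit versus DMSO baseline.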

[11] = read-out: Bcl-2 (BAD) gene, BAD (gene 572); test: LTEA_HepaRG_BAD: Life Technologies and Expression Analysis (LTEA) Assay for Bcl-2 (BAD) gene using HepaRG (AID 2283469)
In short: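 Read-out: qRT-PCR of BAD mRNA, normalized to three housekeeping genes. Human HepaRG cultures got 48 h chemical exposure in 0.5% DMSO, duplicate eight-point half-log series topping at 100 uM. Gain or loss of signal fitted versus DMSO vehicle.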

[12] = read-out: Bcl-2 (BAX) gene, BAX (gene 581); test: LTEA_HepaRG_BAX: Life Technologies and Expression Analysis (LTEA) Assay for Bcl-2 (BAX) gene using HepaRG (AID 2283470)
In short: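 Human HepaRG cells treated in duplicate for 48 h across eight concentrations (max 100 uM, 0.5% DMSO); BAX expression measured by qRT-PCR.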

[13] = read-out: adenosine kinase (ADK) gene, ADK (gene 132); test: LTEA_HepaRG_ADK: Life Technologies and Expression Analysis (LTEA) Assay for adenosine kinase (ADK) gene using HepaRG (AID 2283471)
In short: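 HepaRG (human liver), 48 h chemical exposure, 8-pt half-log series, top 100 uM, 0.5% DMSO vehicle. Readout: ADK mRNA by qRT-PCR vs housekeeping genes; bidirectional curve fit relative to DMSO baseline.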

[14] = read-out: Alpha-fetoprotein (AFP) gene, AFP (gene 174); test: LTEA_HepaRG_AFP: Life Technologies and Expression Analysis (LTEA) Assay for Alpha-fetoprotein (AFP) gene using HepaRG (AID 2283472)
In short: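 Measures AFP mRNA change in HepaRG after 48 h chemical exposure (8 half-log concentrations, highest 100 uM, 0.5% DMSO). Fold change relative to DMSO, fitted in both directions.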

BCL2L11 (gene 10018) = test: LTEA_HepaRG_BCL2L11: Life Technologies and Expression Analysis (LTEA) Assay for Bcl-2 (BCL2L11) gene using HepaRG (AID 2283473)
In short: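 HepaRG, 48 h exposure, 8-pt half-log series from 100 uM in 0.5% DMSO, duplicates; qRT-PCR (Fluidigm TaqMan) for BCL2L11, housekeeping-normalized; bidirectional curve fit relative to DMSO baseline.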

[15] = read-out: Apolipoprotein A-V (APOA5) gene, APOA5 (gene 116519); test: LTEA_HepaRG_APOA5: Life Technologies and Expression Analysis (LTEA) Assay for Apolipoprotein A-V (APOA5) gene using HepaRG (AID 2283474)
In short: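 HepaRG, 48 h chemical exposure in serum-free induction medium, 8-pt half-log series (top 100 uM), 0.5% DMSO vehicle, duplicates. Readout: APOA5 mRNA by qRT-PCR, housekeeping-normalized; bidirectional fit vs DMSO baseline.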

[16] = read-out: Apoptosis regulator Bcl-2 (Homo sapiens) (UniProt P10415); test: LTEA_HepaRG_BCL2: Life Technologies and Expression Analysis (LTEA) Assay for Bcl-2 gene using HepaRG (AID 2283475)
In short: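 Each chemical was tested in duplicate on HepaRG cultures held in serum-free induction medium for 48 h, highest concentration 100 uM with half-log dilutions. Transcript levels came from multiplexed qRT-PCR, normalised to housekeeping genes; activity was scored in either direction relative to DMSO.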

[17] = read-out: Bcl-2 (BID) gene, BID (gene 637); test: LTEA_HepaRG_BID: Life Technologies and Expression Analysis (LTEA) Assay for Bcl-2 (BID) gene using HepaRG (AID 2283476)
In short: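 Assay used HepaRG hepatic cells treated 48 h in serum-free medium with half-log dilutions from 100 uM. Endpoint: BID mRNA, qRT-PCR, normalized to ACTB/GAPDH/POLR2A.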

Caspase-3 (Homo sapiens) = Caspase-3 (Homo sapiens) (UniProt P42574); test: LTEA_HepaRG_CASP3: Life Technologies and Expression Analysis (LTEA) Assay for cysteine-aspartic acid protease (CASP3) using HepaRG (AID 2283477)
Caspase-3 (Homo sapiens), sequence (P42574 whole entry, looked up): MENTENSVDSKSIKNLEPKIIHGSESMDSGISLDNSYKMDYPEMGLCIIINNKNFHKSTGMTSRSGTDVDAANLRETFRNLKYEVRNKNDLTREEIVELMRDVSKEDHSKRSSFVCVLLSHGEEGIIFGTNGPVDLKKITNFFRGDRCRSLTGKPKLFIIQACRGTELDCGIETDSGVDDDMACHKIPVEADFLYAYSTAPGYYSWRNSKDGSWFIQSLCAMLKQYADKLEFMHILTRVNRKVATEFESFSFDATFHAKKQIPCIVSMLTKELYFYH
In short: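 HepaRG, 48 h exposure, 8 conc. (top 100 uM, half-log steps, duplicate), 0.5% DMSO vehicle; qRT-PCR of CASP3 transcript, housekeeping-normalised (ACTB/GAPDH/POLR2A); bidirectional curve fit vs DMSO baseline.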

[18] = read-out: Cytochrome P450 (CYP24A1), CYP24A1 (gene 1591); test: LTEA_HepaRG_CYP24A1: Life Technologies and Expression Analysis (LTEA) Assay for Cytochrome P450 (CYP24A1) using HepaRG (AID 2283478)
In short: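 qRT-PCR read-out: CYP24A1 transcript levels normalized to three housekeeping genes, bidirectional curve fits against 0.5% DMSO baseline. Human HepaRG cells treated 48 h with chemicals at eight concentrations from 100 uM in half-log steps.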

Measured: outcome

Broad substrate specificity ATP-binding cassette transporter ABCG2 (Homo sapiens), sequence (Q9UNQ0 whole entry, looked up): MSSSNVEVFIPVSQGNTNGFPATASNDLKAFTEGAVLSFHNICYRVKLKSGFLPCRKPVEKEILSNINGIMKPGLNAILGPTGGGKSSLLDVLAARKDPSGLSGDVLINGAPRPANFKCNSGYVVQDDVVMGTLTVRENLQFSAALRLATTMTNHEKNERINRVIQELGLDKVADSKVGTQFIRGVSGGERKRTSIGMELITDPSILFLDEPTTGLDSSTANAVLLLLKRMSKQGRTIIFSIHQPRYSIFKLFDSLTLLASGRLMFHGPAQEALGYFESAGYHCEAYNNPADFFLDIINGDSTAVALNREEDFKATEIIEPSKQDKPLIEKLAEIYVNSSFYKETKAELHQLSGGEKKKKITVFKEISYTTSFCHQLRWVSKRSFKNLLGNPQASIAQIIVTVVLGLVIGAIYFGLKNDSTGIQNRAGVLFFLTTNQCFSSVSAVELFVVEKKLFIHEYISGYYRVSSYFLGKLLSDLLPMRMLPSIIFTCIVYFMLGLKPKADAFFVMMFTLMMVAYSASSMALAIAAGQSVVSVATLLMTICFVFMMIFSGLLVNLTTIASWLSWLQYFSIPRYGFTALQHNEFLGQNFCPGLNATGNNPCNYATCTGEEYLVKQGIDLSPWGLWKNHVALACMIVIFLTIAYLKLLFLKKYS
Apoptosis regulator Bcl-2 (Homo sapiens), sequence (P10415 whole entry, looked up): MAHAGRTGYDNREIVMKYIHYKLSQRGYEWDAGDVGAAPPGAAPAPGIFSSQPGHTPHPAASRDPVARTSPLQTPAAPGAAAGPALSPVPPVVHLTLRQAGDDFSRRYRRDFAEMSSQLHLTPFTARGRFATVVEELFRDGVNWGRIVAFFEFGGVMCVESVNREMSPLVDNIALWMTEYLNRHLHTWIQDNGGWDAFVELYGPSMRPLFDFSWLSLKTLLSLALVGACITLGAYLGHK

O=C(O)c1ccc([N+](=O)[O-])cc1
inactive: all assays above
